From PubChem BioAssay (NCATS)
Records with an inconclusive call do not appear. Calls of active or inactive are those of the source. The call rests on the fitted dose curve; in most records, active means well fitted cell-killing curve with a large enough effect; inconclusive means small, poorly fitted or top-dose-only effect; inactive means flat fitted curve, though single readings scatter.

What was measured:
[1] = Cell Viability - LYMP2-024 (AID 988); further: nearly all actives have a fitted effect of over 60% in size
How it was run: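 Cytotoxicity was taken as a decrease in ATP (CellTiter-Glo luminescence) after 24 hr compound exposure at 37 C of LYMP2-024 lymphoblastoid cells, 2500 cells/well. Concentration-response data were fitted to the Hill equation to give AC50.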

[2] = Cell Viability - LYMP2-026 (AID 989); further: nearly all actives have a fitted effect of over 50% in size
How it was run: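 Cytotoxicity read as ATP-dependent luminescence (CellTiter-Glo, 30 min room temperature) after 24 h compound treatment at 37 C. LYMP2-026 lymphoblastoid line seeded at 2500 cells/well; AC50 derived by standard Hill equation.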

[3] = Cell Viability - LYMP1-002 - Assay at 24 hr (AID 993)
How it was run: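 qHTS cytotoxicity at 24 h: CellTiter-Glo ATP luminescence in lymphoblastoid line LYMP1-002 incubated with compound at 37 °C. Concentration-response modeled with the Hill equation for AC50; tetraoctylammonium bromide served as positive control.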

[4] = Cell Viability - LYMP1-002 - Assay at 40 hr (AID 994); further: nearly all actives have a fitted effect of over 60% in size
How it was run: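 Cytotoxicity was read as loss of cellular ATP (CellTiter-Glo luminescence) after 40 hr compound exposure at 37 C of 2500 LYMP1-002 lymphoblastoid cells per well. Concentration-response data were fitted with the standard Hill equation to give AC50.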

Measured: Potency

C=CC(=C)CCC=C(C)C
inactive: all assays above
